# NPR1 antag: blocks ANP-stimulated signaling of human Npr1 receptor; AID 1347048; 76,000 tested, 1.6% active; Potency, µM (highest dose often 46.3 µM), without a hit: at the top dose activity change, negative = inhibition, hits mostly inhibitors; HEK293 hNpr1 GloSensor cGMP, ANP-stimulated luminescence; P16066; also: % is scaled to controls: 0 for no effect and ±100 for the full control effect; nearly all actives have a fitted effect of over 60% in size
# Target sequence (P16066 whole entry, looked up): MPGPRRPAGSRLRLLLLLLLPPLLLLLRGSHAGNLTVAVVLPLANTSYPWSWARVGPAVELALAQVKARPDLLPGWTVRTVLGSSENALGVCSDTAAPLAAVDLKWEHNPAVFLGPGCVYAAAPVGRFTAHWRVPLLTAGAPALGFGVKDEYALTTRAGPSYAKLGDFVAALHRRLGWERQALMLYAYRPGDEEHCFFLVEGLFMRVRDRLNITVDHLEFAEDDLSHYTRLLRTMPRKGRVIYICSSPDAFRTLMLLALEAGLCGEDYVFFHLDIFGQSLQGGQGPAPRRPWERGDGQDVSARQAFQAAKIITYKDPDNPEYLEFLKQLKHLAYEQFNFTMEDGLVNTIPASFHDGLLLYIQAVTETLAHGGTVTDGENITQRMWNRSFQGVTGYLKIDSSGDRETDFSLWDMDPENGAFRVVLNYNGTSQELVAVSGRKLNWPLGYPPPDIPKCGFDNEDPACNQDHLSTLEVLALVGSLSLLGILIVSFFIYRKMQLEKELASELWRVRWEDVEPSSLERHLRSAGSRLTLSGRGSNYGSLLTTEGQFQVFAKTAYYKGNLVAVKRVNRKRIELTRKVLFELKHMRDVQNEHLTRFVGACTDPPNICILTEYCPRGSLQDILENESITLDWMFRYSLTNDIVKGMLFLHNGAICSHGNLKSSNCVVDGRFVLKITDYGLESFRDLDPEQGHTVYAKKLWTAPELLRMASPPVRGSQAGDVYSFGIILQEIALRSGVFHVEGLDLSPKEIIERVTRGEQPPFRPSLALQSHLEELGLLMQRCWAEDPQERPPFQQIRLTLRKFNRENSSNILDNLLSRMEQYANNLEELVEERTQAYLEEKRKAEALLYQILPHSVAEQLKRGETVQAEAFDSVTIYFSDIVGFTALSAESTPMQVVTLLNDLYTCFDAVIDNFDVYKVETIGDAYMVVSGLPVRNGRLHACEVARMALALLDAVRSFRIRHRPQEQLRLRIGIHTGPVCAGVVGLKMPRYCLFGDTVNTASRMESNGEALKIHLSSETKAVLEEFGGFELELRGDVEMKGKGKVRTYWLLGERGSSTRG
#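 HEK293 cells stably expressing human Npr1 and cGMP GloSensor pGS-40F, loaded 2 h with 2% GloSensor reagent, given compound 30 min at room temperature. Luminescence read before and 20 min after 0.1 nM hNppA.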
# HEK293 tox: HEK 293 cell cytotoxicity | HEK 293 viability, ATP luminescence (CellTiter-Glo), 48-72 h | Potency, µM (doses to about 115 µM), for inactives: at the top dose activity change, negative = cytotoxicity, actives largely listed as inhibitors | 94,000 tested, 6.6% active | AID 1345083; active = well fitted curve in the direction sought with a large enough effect; inconclusive = small, poorly fitted or top-dose-only effect, or another doubt; inactive = no such curve, though single readings can be large; an effect the other way counts as inactive or inconclusive; also: % is scaled to controls: 0 for no effect and ±100 for the full control effect; nearly all actives have a fitted effect of over 60% in size
#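 HEK 293 cells seeded at 250 cells/well were exposed to compound for 48 or 72 hr at 37 degree Celsius. Viability taken as ATP content by CellTiter-Glo luminescence.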
# Luciferase inh: blocks purified firefly luciferase enzyme activity | 76,000 tested, 2.5% active | purified P. pyralis luciferase, luminescence, biochemical | Potency, µM (titrated, usually from 115 µM), most hits filed as inhibitors | P08659; active = well fitted curve in the direction sought with a large enough effect; inconclusive = small, poorly fitted or top-dose-only effect, or another doubt; inactive = no such curve, though single readings can be large; an effect the other way counts as inactive or inconclusive; also: % is scaled to controls: 0 for no effect and ±100 for the full control effect; nearly all actives have a fitted effect of over 65% in size
#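 Luminescence read by CCD imaging after purified firefly luciferase (10nM final) was added to substrate buffer holding 10uM D-luciferin and 10uM ATP, pH 7.5, pre-dosed with compound.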
# NIH3T3 tox: cytotoxic compounds in NIH 3T3 cells; 94,000 tested, 4.3% active; NIH 3T3 viability, CellTiter-Glo ATP luminescence, 48-72 h; Potency, µM (series often up to 96.7 µM), for the others: at the top dose activity change, negative = cytotoxicity, most hits filed as inhibitors; active = well fitted curve in the direction sought with a large enough effect; inconclusive = small, poorly fitted or top-dose-only effect, or another doubt; inactive = no such curve, though single readings can be large; an effect the other way counts as inactive or inconclusive; also: % is scaled to controls: 0 for no effect and ±100 for the full control effect; nearly all actives have a fitted effect of over 55% in size
#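 Cytotoxicity is measured as loss of cellular ATP: NIH 3T3 cells (400/well) are exposed to compound for 48 or 72 hr at 37 °C, then CellTiter-Glo luminescence is imaged after 10 min at room temperature.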
# NPR1 antag cnf: confirmation of human Npr1 natriuretic peptide receptor antagonists | shares compounds with NPR1 antag | HEK293 hNpr1 cGMP GloSensor luminescence, ANP-stimulated | Potency, µM (series often up to 57.6 µM), for the others: top-dose activity change, negative = inhibition, usual class: inhibitors | 1,400 tested, 76% active | AID 1347044; also: nearly all actives have a fitted effect of over 70% in size
# Npr2 selectivity: selectivity test of Npr1 antagonists against human Npr2 | shares compounds with NPR1 antag | HEK293 hNpr2 GloSensor cGMP luminescence, CNP-stimulated | Potency, µM (series often up to 57.6 µM), without a hit: top-dose activity change, negative = inhibition, actives largely listed as inhibitors | 1,400 tested, 67% active | AID 1347046; also: nearly all actives have a fitted effect of over 70% in size
# FLuc inh counter: counter-screen for Npr1 antagonists: firefly luciferase inhibitors; shares compounds with NPR1 antag; purified FLuc enzyme, luminescence, Km substrate; Potency, µM (titrated, usually from 57.6 µM), for the others: at the highest dose activity change, negative = inhibition, actives largely listed as inhibitors; 1,400 tested, 0.7% active; active = well fitted curve in the direction sought with a large enough effect; inconclusive = small, poorly fitted or top-dose-only effect, or another doubt; inactive = no such curve, though single readings can be large; an effect the other way counts as inactive or inconclusive; also: series mostly up to about 58 µM; 0% is about no effect
# GloSensor ctrl: control cell line activity, Npr1 antagonist counter-screen; shares compounds with NPR1 antag; 1,400 tested, 69% active; HEK293 GloSensor cGMP, SNP-stimulated, luminescence; Potency, µM (highest dose often 57.6 µM), without a hit: at the top dose activity change, negative = inhibition, most hits filed as inhibitors; AID 1347051; also: % is scaled to controls: 0 for no effect and ±100 for the full control effect; nearly all actives have a fitted effect of over 70% in size
# * marks the source's active call; other numbers are inactive results; i = inactive; ? = inconclusive; nt = no result shown; [ ] = remark or other dose. Most compounds without a hit are left out; they make up all but 11% or so of the library. Unless noted, calls follow the shape of the full dose curve. Potency is read from the fitted curve at half-maximal effect.
SMILES,NPR1 antag,HEK293 tox,Luciferase inh,NIH3T3 tox,NPR1 antag cnf,Npr2 selectivity,FLuc inh counter,GloSensor ctrl
CNC(=O)c1cccc(-c2cnc3[nH]cc(CC(=O)N(C)c4ccccc4)c3c2)c1,28µM*,45µM*,i,20µM*,35µM*,35µM*,-23%[86.2 µM],40µM*
Cc1nc2cc(N3CCCC(C(=O)NCc4ccc(N(C)C)cc4)C3)cnc2nc1C (centres undefined),0%,-12%,i,-5%,nt,nt,nt,nt
Cc1nn2c(c1-c1cccnc1N1CCOCC1)N(C(=O)Cc1cccc(Cl)c1)CCC2,-21%,4%,i,?,-27%,?,0%,7%
CC(=O)NC1(C)CCN(Cc2cnc(-c3ccccc3OCc3ccccc3)s2)CC1,-1%[70.6 µM],?,i,?,nt,nt,nt,nt
C#CCNC(=O)[C@H]1C[C@@H](O)[C@H](O)[C@@H]2N=C(Nc3cccc4ccccc34)S[C@@H]21,5%[70.6 µM],-17%[172 µM],i,?,nt,nt,nt,nt
CCOC(=O)c1ccc(NC(=O)N2Cc3[nH]cnc3C[C@H]2c2nc(-c3ccncc3)no2)cc1,-5%,-11%,i,?,nt,nt,nt,nt
COc1ccccc1C(CC(=O)NCC(C)C)c1cn(C)c2ccccc12 (centres undefined),?,?,i,-11%,?,?,-2%,-21%
CCOc1ccccc1CN1CCC(CC2CC2)(NS(C)(=O)=O)CC1,nt,?,nt,-33%,nt,nt,nt,nt
CCOc1ccc(C(=O)N2CCCN(c3cc(-c4ccc(F)cc4)[nH]n3)CC2)cc1,22µM*,32µM*,i,?,27µM*,?,0%,22µM*
CCOC(=O)[C@@H]1[C@@H](O)C(=O)NC12CCN(C(=O)c1ccc(Cl)cc1)CC2,nt,-19%,nt,?,nt,nt,nt,nt
COc1cncc(Nc2cnc3ccc(-c4ccc(OC)nc4)nn23)c1,1%[70.6 µM],?,i,-24%[138 µM],nt,nt,nt,nt
CC1=C(C(=O)Nc2ccccc2)C(c2cccc(C)c2)N2C(CC(=O)NC3CC3)=CSC2=N1 (centres undefined),?,?,i,?,?,?,-2%,?
Cc1ccccc1S(=O)(=O)N1CCCC(CCC(=O)Nc2cccc(Cl)c2)C1 (centres undefined),11µM*,22µM*,i,?,24µM*,27µM*,2%,27µM*
OCC1(Cc2ccccc2)CCCN(Cc2ccccc2-c2ccco2)C1 (centres undefined),-2%,?,i,-10%,nt,nt,nt,nt
COc1ccc(C(=O)N2CCCN(c3cc(-c4ccc(Br)cc4)[nH]n3)CC2)cc1F,11µM*,40µM*,i,22µM*,22µM*,19µM*,-3%,15µM*
Cc1ccccc1C(=O)N1CCN(c2cc(-c3ccc(Cl)cc3)[nH]n2)CC1,11µM*,?,i,?,19µM*,24µM*,-6%,17µM*
O=C(N1CCC(n2cc(-c3nc(-c4ccccc4)no3)nn2)CC1)C1(c2ccccc2)CC1,13µM*,32µM*,i,?,24µM*,27µM*,-19%,24µM*
COCC(=O)N1CCC(C(=O)NCC2(c3ccccc3)CCCCC2)CC1,4%,?,i,?,nt,nt,nt,nt
CCc1cc(=O)n(CC(=O)N2CCN(c3ccccc3OC)CC2)c(-c2ccccc2)n1,-19%,40µM*,i,?,?,-24%,2%,-3%
O=C(c1cccs1)N1CCC(Cc2nc(C3CC3)n[nH]2)CC1,-2%,i,i,-1%,nt,nt,nt,nt
CC(=O)c1cccc(NC(=O)O[C@@H]2CO[C@H]3[C@@H]2OC[C@@H]3NC(=S)Nc2cccc3ccccc23)c1,8.9µM*,?,i,?,12µM*,17µM*,0%,14µM*
O=C(c1cccc2[nH]ccc12)N1CCCC(n2cc(-c3nc(C4CC4)no3)nn2)C1 (centres undefined),11µM*,?,i,?,27µM*,?,-1%,?
O=C(Cc1ccccc1Cl)NC1CCN(c2cc(C(F)(F)F)ncn2)CC1,11µM*,?,i,-41%,19µM*,15µM*,-1%,15µM*
O=C(N[C@H]1CO[C@H]2[C@@H]1OC[C@@H]2n1nnnc1Oc1ccccc1)c1ccc(C(F)(F)F)cc1,10µM*,?,i,?,11µM*,12µM*,-1%,9.7µM*
CC(C)OC(=O)N1CCC(COc2ccc3c(cnn3CC[S+](C)(=O)[O-])c2)CC1,16µM*,?,i,?,16µM*,22µM*,-12%[86.2 µM],14µM*
SMILES,NPR1 antag,HEK293 tox,Luciferase inh,NIH3T3 tox,NPR1 antag cnf,Npr2 selectivity,FLuc inh counter,GloSensor ctrl
CCCCCC(=O)N1CC(=O)N(Cc2cccc(F)c2)CC(O)C1 (centres undefined),nt,2%,nt,?,nt,nt,nt,nt
CCOc1ccccc1C1NC(=O)N(CC(=O)Nc2cccc(C(F)(F)F)c2)C2=C1C(=O)OC2 (centres undefined),?,?,i,45µM*,?,-27%,-9%,?
COc1cccc(O)c1CN1CCC(C(Cc2ccc(F)cc2)N(C)Cc2cn(C)nc2C)CC1 (centres undefined),0%,7%,i,1%,nt,nt,nt,nt
Cc1nn2c(c1-c1ccccc1[S+](C)(=O)[O-])N(C(=O)c1ccccc1)CCC2,0%[70.6 µM],-17%[172 µM],i,?,nt,nt,nt,nt
COc1nccc(N2CCC(CC(=O)NCc3ccc(F)c(Cl)c3)CC2)n1,11µM*,?,i,?,24µM*,22µM*,3%,24µM*
O=C(Cc1ccccc1F)N1CC(Oc2ccc(-c3noc(-c4cccnc4)n3)cc2)C1,-29%,-43%,i,-2%,22µM*,22µM*,-14%,22µM*
O=C(CCC1CCCC1)NCCc1noc(-c2ccccc2)n1,?,79µM*,i,?,?,-25%,1%,-10%
O=C(c1cccc2[nH]ccc12)N1CCC2(CC1)N=C(c1ccc(Cl)cc1)NO2,11µM*,?,i,?,19µM*,22µM*,-16%,17µM*
Cc1ccc(C(=O)NCCn2ccn3nc(-c4ccc(F)cc4)cc3c2=O)cc1F,-21%,?,i,-29%,nt,nt,nt,nt
c1ccc(CN2CCNc3cc(-c4ccncc4)ncc3C2)cc1,2%[70.6 µM],?,?,-19%[138 µM],nt,nt,nt,nt
Cc1ccc(NC(=O)C2CCN(C(=O)N3CC4CC(C3)[C@H]3CCCC(=O)N3C4)CC2)cc1 (some centres undefined),1%,9%,i,i,nt,nt,nt,nt

# Source: PubChem (National Center for Advancing Translational Sciences (NCATS))
